Reference: PubChem BioAssay
The source made the active and inactive calls.

Assays:
[1] = test system: PRMT1 (protein arginine N-methyltransferase 1); assay: small molecules binding arginine methyltransferase PRMT1 – biochemical, small-molecule microarray, 635 nm fluorescence, primary screen (AID 1088); settings: higher = more signal;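 also: binding of Prmt1 protein to compounds spotted on small-molecule microarray slides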
[2] = growth effects on S. cerevisiae YJM789 – YJM789 clinical isolate, OD600, 24 h, basal, primary screen (AID 1089); settings: higher = more signal, called active from +8 up or from −8 down;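 also: growth of clinical yeast isolate S. cerevisiae YJM 789 seeded 1000 cells per well; test concentration not given here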
[3] = S. pombe growth modifiers, basal conditions – strain 972, OD600, 24 h, no modulator, primary screen (AID 1090);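 also: basal condition with compound alone and no growth modifier present; test concentration not given here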; settings: S. pombe 972 growth, higher = more signal, called active from +8 up or from −8 down
[4] = budding yeast growth modifiers under rapamycin – strain BY4716, OD600, 96 h, primary screen (AID 1091); also: test concentration not given here; settings: S. cerevisiae BY4716 + rapamycin, higher = more signal, called active from +8 up or from −8 down
[5] = target: Torsin-1A-interacting protein 2 (Homo sapiens) (UniProt Q8NFQ8); assay: small molecules binding lysate-expressed LULL1 – cell lysate, human LULL1 lysate, 635/667 nm fluorescence, primary screen (AID 1092); settings: small-molecule microarray, hLULL1 lysate binding, 635 nm fluorescence; higher = more signal;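 also: probe is lysate of COS7 cells overexpressing human LULL1; score merges per-feature 667 nm fluorescence with signal-to-noise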
Torsin-1A-interacting protein 2 (Homo sapiens), sequence (Q8NFQ8 whole entry, looked up): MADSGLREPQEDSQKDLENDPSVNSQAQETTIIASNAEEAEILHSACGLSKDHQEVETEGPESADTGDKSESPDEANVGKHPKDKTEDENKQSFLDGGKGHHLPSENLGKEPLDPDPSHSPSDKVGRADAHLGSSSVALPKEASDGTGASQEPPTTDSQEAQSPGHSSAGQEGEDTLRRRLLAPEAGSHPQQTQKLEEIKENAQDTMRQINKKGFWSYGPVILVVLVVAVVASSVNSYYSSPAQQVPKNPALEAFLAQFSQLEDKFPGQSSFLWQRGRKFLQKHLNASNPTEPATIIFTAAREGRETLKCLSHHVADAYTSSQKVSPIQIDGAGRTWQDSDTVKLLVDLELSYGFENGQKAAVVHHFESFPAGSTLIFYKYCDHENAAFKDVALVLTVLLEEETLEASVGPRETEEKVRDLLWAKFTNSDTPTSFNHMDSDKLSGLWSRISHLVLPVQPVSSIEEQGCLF

[6] = optical density change of DRC41 E. coli – strain DRC41, OD650, 24 h, E. coli filamentation project, primary screen (AID 1093);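 also: MC1000 strain lacking acrAB efflux and sulA so SOS filamentation is blocked; test concentration not given here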; settings: E. coli DRC41 growth, higher = more signal, called active from +8 up or from −8 down
[7] = probe aLefty2 binding to arrayed compounds – biochemical, biotinylated probe, 635/667 nm fluorescence, primary screen (AID 1094); settings: small-molecule microarray, higher = more signal;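 also: score merges spot fluorescence near 667 nm with spot signal-to-noise ratio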
[8] = test system: Noggin (protein binding on small-molecule microarray); assay: small molecules binding Noggin protein – biochemical, 635/667 nm fluorescence, primary screen (AID 1095); settings: 635 nm fluorescence, higher = more signal;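 also: score merges 667 nm feature fluorescence with signal to noise over triplicate slides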
[9] = target: Neurogenic locus notch homolog protein 3 (Homo sapiens) (UniProt Q9UM47); assay: small molecules binding NOTCH3 protein – biochemical, 635/667 nm fluorescence, primary screen (AID 1096); settings: small-molecule microarray, 635 nm fluorescence, higher = more signal
Neurogenic locus notch homolog protein 3 (Homo sapiens), sequence (Q9UM47 whole entry, looked up): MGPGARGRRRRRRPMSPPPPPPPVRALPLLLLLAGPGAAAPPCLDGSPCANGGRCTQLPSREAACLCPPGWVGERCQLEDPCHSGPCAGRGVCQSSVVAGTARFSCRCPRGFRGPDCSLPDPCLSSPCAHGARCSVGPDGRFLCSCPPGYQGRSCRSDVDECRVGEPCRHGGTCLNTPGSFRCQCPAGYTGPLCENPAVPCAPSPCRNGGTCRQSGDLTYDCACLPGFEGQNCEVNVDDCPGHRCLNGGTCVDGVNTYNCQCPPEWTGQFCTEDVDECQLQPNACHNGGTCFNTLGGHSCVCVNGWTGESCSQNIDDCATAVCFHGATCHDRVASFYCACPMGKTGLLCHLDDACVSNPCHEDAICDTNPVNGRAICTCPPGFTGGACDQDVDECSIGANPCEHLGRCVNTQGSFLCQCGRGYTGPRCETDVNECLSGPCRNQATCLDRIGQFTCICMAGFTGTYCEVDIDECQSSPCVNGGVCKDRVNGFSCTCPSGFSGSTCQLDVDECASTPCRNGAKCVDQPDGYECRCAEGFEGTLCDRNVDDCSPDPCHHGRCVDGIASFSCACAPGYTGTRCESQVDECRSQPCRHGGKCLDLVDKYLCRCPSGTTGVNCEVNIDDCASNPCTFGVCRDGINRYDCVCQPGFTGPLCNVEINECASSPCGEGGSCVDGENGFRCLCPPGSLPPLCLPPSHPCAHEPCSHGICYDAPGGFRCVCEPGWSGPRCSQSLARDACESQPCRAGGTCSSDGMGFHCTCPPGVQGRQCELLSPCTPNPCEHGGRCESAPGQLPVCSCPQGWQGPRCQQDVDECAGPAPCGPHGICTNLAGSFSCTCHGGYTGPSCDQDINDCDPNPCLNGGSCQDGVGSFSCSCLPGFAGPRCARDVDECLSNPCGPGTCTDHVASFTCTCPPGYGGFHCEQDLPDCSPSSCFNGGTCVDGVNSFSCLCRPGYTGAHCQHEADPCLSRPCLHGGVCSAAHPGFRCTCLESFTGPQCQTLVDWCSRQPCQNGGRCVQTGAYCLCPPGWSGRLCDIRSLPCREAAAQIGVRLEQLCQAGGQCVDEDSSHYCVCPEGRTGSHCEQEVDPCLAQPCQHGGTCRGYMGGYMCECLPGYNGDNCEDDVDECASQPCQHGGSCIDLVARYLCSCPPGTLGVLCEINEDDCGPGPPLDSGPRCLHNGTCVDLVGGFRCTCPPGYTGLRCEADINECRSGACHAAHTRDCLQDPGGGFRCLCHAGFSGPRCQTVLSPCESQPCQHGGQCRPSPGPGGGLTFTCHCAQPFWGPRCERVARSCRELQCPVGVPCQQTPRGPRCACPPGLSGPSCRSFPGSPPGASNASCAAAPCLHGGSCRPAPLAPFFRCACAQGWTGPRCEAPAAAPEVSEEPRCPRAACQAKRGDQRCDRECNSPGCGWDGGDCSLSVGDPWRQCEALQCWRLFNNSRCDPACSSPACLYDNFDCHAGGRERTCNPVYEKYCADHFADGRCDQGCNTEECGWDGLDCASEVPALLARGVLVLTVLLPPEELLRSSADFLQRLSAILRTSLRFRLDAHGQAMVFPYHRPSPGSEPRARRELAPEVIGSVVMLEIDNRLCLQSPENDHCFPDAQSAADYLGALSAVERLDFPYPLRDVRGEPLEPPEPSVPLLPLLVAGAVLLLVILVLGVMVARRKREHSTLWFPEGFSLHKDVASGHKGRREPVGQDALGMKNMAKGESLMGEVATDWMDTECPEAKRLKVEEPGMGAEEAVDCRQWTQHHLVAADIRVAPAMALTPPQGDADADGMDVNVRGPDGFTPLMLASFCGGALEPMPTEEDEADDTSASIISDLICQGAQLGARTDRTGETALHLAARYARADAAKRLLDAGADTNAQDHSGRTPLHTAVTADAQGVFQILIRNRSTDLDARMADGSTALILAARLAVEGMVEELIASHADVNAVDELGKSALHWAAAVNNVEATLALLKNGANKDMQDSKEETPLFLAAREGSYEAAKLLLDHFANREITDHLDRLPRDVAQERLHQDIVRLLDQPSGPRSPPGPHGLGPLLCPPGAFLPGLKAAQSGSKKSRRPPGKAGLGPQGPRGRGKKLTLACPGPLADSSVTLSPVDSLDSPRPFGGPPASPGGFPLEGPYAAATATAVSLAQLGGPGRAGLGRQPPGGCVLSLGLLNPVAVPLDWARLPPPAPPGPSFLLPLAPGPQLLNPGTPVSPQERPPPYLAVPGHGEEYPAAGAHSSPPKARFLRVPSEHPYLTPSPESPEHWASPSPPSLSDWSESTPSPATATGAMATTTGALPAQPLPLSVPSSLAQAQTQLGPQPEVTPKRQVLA

[10] = probe aEGFR binding to arrayed compounds – biochemical, biotinylated probe, 635/667 nm fluorescence, primary screen (AID 1097); settings: small-molecule microarray, higher = more signal;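 also: probe is a biotinylated anti-EGFR antibody binding compounds printed on slides; score combines fluorescence near 667 nm and signal to noise of each spot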
[11] = test system: Plasmodium falciparum Sir2 (PF13_0152, Sir2A); assay: Plasmodium falciparum Sir2A binding compounds – biochemical, small-molecule microarray, 635 nm fluorescence, primary screen (AID 1098); settings: fluorescence 635 nm, higher = more signal;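 also: score merges spot fluorescence intensity with its signal-to-noise ratio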
[12] = probe aDKK1 binding to arrayed compounds – biochemical, biotinylated probe, 635/667 nm fluorescence, primary screen (AID 1099); settings: small-molecule microarray, higher = more signal;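 also: score merges 667nm spot fluorescence with signal to noise across triplicate slides; reference of the scale not given here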
[13] = probe aCHRDL2 binding to arrayed compounds – biochemical, biotinylated probe, 635/667 nm fluorescence, primary screen (AID 1100); settings: small-molecule microarray, higher = more signal
[14] = change in splice reporter luminescence, either direction, cell-based, HEK293, spliceosome inhibition project, primary screen (AID 1101); settings: HEK293 splicing luciferase reporter, 24 h, higher = more signal, called active from +8 up or from −8 down;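 also: HEK293 cells carrying a splicing-competent luciferase reporter gene; test concentration not given here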
[15] = target: Fibroblast growth factor 10 (Homo sapiens) (UniProt O15520); assay: compounds binding fibroblast growth factor 10 – biochemical, small-molecule microarray, 635 nm fluorescence, primary screen (AID 1102); settings: FGF10 binding, fluorescence 635 nm, higher = more signal
Fibroblast growth factor 10 (Homo sapiens), sequence (O15520 whole entry, looked up): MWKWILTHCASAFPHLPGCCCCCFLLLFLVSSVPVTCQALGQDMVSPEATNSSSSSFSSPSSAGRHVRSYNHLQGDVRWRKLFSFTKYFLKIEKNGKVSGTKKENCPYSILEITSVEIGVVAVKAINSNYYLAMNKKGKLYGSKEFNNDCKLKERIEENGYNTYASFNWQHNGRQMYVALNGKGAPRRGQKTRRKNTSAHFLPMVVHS

[16] = test system: glycogen synthase kinase-3 (GSK3A per assay name; protocol says GSK3B); assay: compounds binding glycogen synthase kinase-3 – biochemical, small-molecule microarray, 635 nm fluorescence, GSK3A, primary screen (AID 1103); settings: fluorescence 635 nm, higher = more signal; also: the record names both GSK3A and GSK3B
[17] = target: Epidermal growth factor receptor (Homo sapiens) (UniProt P00533); assay: compounds binding epidermal growth factor receptor – biochemical, small-molecule microarray, 635 nm fluorescence, primary screen (AID 1104); settings: EGFR binding, higher = more signal;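 also: score merges 667 nm emission intensity with spot signal to noise over triplicate slides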
Epidermal growth factor receptor (Homo sapiens), sequence (P00533 whole entry, looked up): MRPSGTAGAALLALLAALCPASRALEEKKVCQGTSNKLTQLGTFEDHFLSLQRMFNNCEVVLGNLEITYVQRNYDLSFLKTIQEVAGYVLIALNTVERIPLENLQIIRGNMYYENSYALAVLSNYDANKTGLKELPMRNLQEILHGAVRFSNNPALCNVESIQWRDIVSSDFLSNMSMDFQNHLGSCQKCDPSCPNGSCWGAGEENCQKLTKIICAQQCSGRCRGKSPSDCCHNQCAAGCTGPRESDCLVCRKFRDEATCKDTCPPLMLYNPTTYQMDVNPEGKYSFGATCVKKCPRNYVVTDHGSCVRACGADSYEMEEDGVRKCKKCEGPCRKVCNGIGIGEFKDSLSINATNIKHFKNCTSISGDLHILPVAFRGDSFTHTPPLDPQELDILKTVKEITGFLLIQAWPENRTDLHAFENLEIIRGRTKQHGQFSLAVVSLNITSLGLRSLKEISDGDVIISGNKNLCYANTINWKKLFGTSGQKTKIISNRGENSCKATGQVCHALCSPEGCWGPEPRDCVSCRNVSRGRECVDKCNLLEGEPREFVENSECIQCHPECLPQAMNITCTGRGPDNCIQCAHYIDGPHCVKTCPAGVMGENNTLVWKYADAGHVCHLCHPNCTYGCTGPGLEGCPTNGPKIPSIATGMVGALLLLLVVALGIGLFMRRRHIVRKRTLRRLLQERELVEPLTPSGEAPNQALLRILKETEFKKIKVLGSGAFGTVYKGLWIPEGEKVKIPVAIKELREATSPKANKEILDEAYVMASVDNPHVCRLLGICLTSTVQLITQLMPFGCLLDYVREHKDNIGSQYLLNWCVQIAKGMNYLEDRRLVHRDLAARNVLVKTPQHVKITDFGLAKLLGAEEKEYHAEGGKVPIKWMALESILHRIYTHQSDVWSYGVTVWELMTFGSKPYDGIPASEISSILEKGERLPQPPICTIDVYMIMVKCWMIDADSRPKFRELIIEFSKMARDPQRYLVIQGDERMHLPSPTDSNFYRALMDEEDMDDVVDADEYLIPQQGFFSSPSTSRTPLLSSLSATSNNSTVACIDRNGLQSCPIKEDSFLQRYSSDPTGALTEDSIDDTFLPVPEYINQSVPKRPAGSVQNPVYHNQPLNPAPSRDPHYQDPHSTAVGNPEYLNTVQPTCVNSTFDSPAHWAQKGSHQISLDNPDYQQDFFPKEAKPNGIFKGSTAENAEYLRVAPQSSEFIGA

[18] = target: Follistatin-related protein 3 (Homo sapiens) (UniProt O95633); assay: compounds binding follistatin-related protein 3 – biochemical, small-molecule microarray, 635 nm fluorescence, primary screen (AID 1105); settings: FSTL3 binding, higher = more signal;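 also: score merges emission near 667 nm and signal to noise per printed spot across three slides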
Follistatin-related protein 3 (Homo sapiens), sequence (O95633 whole entry, looked up): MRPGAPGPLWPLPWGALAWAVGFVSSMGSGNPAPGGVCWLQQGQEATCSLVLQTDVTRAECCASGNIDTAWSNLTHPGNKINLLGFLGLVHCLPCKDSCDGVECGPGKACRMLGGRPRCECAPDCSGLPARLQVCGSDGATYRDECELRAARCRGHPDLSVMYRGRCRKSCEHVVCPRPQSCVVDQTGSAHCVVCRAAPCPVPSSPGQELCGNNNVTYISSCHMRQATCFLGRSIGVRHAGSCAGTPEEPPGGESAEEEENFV

[19] = target: Dickkopf-related protein 1 (Homo sapiens) (UniProt O94907); assay: small molecules binding DKK1 protein – biochemical, small-molecule microarray, 635 nm fluorescence scan, primary screen (AID 1106); settings: higher = more signal;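 also: score merges emission near 667 nm with signal to noise over three replicate slides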
Dickkopf-related protein 1 (Homo sapiens), sequence (O94907 whole entry, looked up): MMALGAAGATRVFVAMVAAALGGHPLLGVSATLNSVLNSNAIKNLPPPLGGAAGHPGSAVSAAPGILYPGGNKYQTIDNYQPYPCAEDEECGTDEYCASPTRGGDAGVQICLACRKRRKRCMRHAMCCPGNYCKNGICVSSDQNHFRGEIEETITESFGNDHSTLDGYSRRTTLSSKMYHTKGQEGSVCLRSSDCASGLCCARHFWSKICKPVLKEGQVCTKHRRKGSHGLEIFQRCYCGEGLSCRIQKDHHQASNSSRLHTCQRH

[20] = test system: Inhibin beta A chain (activin A); assay: small molecules binding activin A – biochemical, small-molecule microarray, 635 nm fluorescence scan, primary screen (AID 1107); settings: INHBA, higher = more signal;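 also: mouse activin A protein probed at 4.33 µg/mL on printed slides; score merges bound-protein fluorescence near 667 nm with spot signal-to-noise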

| Structure (SMILES) | composite z-score [1] | z-score [2] | z-score [3] | z-score [4] | composite z-score [5] | z-score [6] | composite z-score [7] | composite z-score [8] | composite z-score [9] | composite z-score [10] | composite z-score [11] | composite z-score [12] | composite z-score [13] | z-score [14] | composite z-score [15] | composite z-score [16] | composite z-score [17] | composite z-score [18] | composite z-score [19] | composite z-score [20] |
| --- | --- | --- | --- | --- | --- | --- | --- | --- | --- | --- | --- | --- | --- | --- | --- | --- | --- | --- | --- | --- |
| CC(C)(C)OC(=O)CC[C@]1(C(=O)NCc2ccccc2)N=C(c2ccc(OCCCO)cc2)O[C@H]1c1ccccc1 | 1.55 | -0.105 (inactive) | 0.851 (inactive) | 1.64 (inactive) | 3.71 | 0.0596 (inactive) | -0.0354 | 0.798 | 0.97 | -0.123 | 1.73 | -0.0749 | 0.574 | 0.351 (inactive) | 0.686 | 1.24 | 0.0167 | -0.136 | -0.402 | -0.285 |
| C[C@H](c1ccccc1)N1C(=O)[C@H]2[C@H]3[C@H](O)[C@H](O)CC(=O)[C@@H]3CC[C@H]2C1=O | 0.27 | -0.228 (inactive) | -0.522 (inactive) | -0.478 (inactive) | 0.685 | -0.417 (inactive) | -0.226 | 0.245 | 0.419 | 0.221 | -0.0226 | -0.0352 | -0.394 | 0.737 (inactive) | 0.615 | -0.0137 | 0.268 | 0.344 | 0.822 | -1.79 |
| COCC(=C=CC[C@@H](O)c1ccccc1OCCO)CCO | 0.68 | 0.621 (inactive) | 0.0008 (inactive) | 0.199 (inactive) | 2.36 | 0.71 (inactive) | 0.0378 | 0.436 | 0.442 | -0.0332 | 0.718 | 0.117 | 0.09 | 0.0385 (inactive) | 1.49 | -0.0421 | -0.423 | 0.135 | 0.335 | 0.706 |
| COc1cccc([C@H]2Oc3ccc(OC)cc3C(=NO[C@H](C)c3cn([C@@H]4COC[C@H]4O)nn3)[C@@H]2O)c1 | -0.499 | 0.0141 (inactive) | 0.874 (inactive) | 0.467 (inactive) | -0.077 | -0.398 (inactive) | -0.126 | -0.427 | -1.34 | -0.267 | 0.53 | -0.393 | -0.381 | -0.992 (inactive) | -0.481 | -1.14 | -0.0724 | -0.525 | 0.0385 | 0.0726 |
| O=C1O[C@@H](c2ccccc2)[C@@H](c2ccccc2)N2[C@@H](c3ccc(OCCO)cc3)[C@]3(C(=O)Nc4ccc(C#CCCO)cc43)[C@@H](C(=O)N3CCCCCCC3)[C@H]12 | 1.54 | 1.15 (inactive) | -0.507 (inactive) | 2.23 (inactive) | 3.83 | 0.694 (inactive) | 1.35 | 1.39 | 1.08 | 0.249 | 1.85 | 2.25 | 1.13 | -0.277 (inactive) | 1.22 | 1.32 | 0.744 | 1.55 | 1.78 | 1.71 |
| CCN(CC)c1ccc(N2CC=CC34O[C@@H]5/C=C\CCC(C)OC(=O)C5[C@H]3C(=O)N(CCCO)[C@@H]4C2=O)cc1 (stereo not given in full) | -1 | 0.664 (inactive) | -0.0895 (inactive) | 0.928 (inactive) | 0.964 | 0.0591 (inactive) | -0.143 | -0.686 | -0.397 | -0.27 | 1.44 | -0.137 | 0.325 | 0.122 (inactive) | -0.221 | -0.615 | -1.02 | -0.777 | -0.492 | 1.01 |
| CC(C)c1ccc(NN2C(C(O)c3ccc4c(c3)OCO4)C=CC3C(=O)N(c4ccccc4)C(=O)C32)cc1 (stereo not given) | 1.21 | -0.0261 (inactive) | 0.0855 (inactive) | 0.599 (inactive) | 3.5 | 0.0026 (inactive) | 0.304 | 1.01 | 1.1 | -0.0845 | 1.19 | 0.521 | 0.944 | 1.18 (inactive) | 0.584 | 1.18 | 0.407 | 0.886 | 0.263 | 0.581 |
| CCOC(=O)[C@H](Cc1ccccc1)NC(=O)CCC1CC(OC(=O)NCc2ccc3c(c2)OCO3)CC2(CCCC(COC(=O)NCC(c3ccccc3)c3ccccc3)O2)O1 (stereo not given in full) | 1.16 | 0.668 (inactive) | 0.9 (inactive) | 0.687 (inactive) | 2.34 | 0.454 (inactive) | -0.0485 | 0.955 | 1.06 | -0.157 | 1.06 | -0.0362 | -0.481 | -1.45 (inactive) | 0.525 | 1.23 | 0.251 | 0.929 | 0.377 | -0.0374 |
| CC1CC/C=C\[C@H]2OC34C=CCN(Cn5nnc6ccccc65)C(=O)[C@H]3N(CCO)C(=O)[C@@H]4C2C(=O)O1 (stereo not given in full) | 0.754 | -1.71 (inactive) | -1.64 (inactive) | -1.99 (inactive) | 3.32 | 2.92 (inactive) | -0.0819 | -1.08 | -0.695 | -0.424 | 2 | -0.559 | 0.514 | -1.58 (inactive) | -1.16 | 0.476 | -1.01 | 0.0695 | -0.52 | 1.19 |
| CCOC(=O)CCN1C(=O)[C@H]2[C@H]3[C@H](O)[C@H](O)CC(=NOC[C@@H](O)COCc4ccco4)[C@H]3CC[C@H]2C1=O | 1.46 | -0.114 (inactive) | -3.86 (inactive) | -0.86 (inactive) | 0.756 | 0.09 (inactive) | -0.188 | 0.474 | 0.921 | 0.0649 | 0.413 | 0.0262 | -0.5 | -1.12 (inactive) | 0.449 | 0.596 | 0.328 | 0.608 | 0.433 | 0.0553 |
